Reference: PubChem BioAssay (NCATS)
Records with an inconclusive call do not appear. Where a call stands in place of a potency, no number is given. Active and inactive are the calls of the source. The call rests on the fitted dose curve; in most records, active means well fitted curve in the direction sought with a large enough effect; inconclusive means small, poorly fitted or top-dose-only effect, or another doubt; inactive means no such curve, though single readings can be large; an effect the other way counts as inactive or inconclusive.

Legend:
[1] = qHTS of pediatric cancer cell lines to identify multiple opportunities for drug repurposing: Primary screen for SJ-GBM2 cells (AID 1347091)
Summary of the method: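 Viability measured as metabolically active cells via CellTiter-Glo luminescence following 48 hours of compound exposure, 11-point dilutions in confirmatory testing. 500-1,000 cells/well plated 5 hours before dosing; controls were DMSO and 2.3 µM bortezomib.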

[2] = qHTS of pediatric cancer cell lines to identify multiple opportunities for drug repurposing: Primary screen for A673 cells (AID 1347092); further: nearly all actives have a fitted effect of over 45% in size
Summary of the method: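 Cells are plated, rested 5 h, dosed by pintool, incubated 48 h, then lysed with CellTiter-Glo and read by luminescence. DMSO is the neutral control; bortezomib at 2.3 uM final is the positive control.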

[3] = qHTS of pediatric cancer cell lines to identify multiple opportunities for drug repurposing: Primary screen for SK-N-MC cells (AID 1347093)
Summary of the method: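 Metabolically active cells were quantified by ATP-dependent luminescence (CellTiter-Glo, 15 min at room temperature) following 48 h treatment. Cells had been plated at 500-1,000 per well and settled for 5 h beforehand.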

[4] = qHTS of pediatric cancer cell lines to identify multiple opportunities for drug repurposing: Primary screen for BT-37 cells (AID 1347094)
Summary of the method: (§1)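 Following a 5-hour attachment period, cells at 500-1,000/well received compounds and were cultured for 48 hours. CellTiter-Glo was added and luminescence read to estimate viable, metabolically active cells.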

[5] = qHTS of pediatric cancer cell lines to identify multiple opportunities for drug repurposing: Primary screen for NB-EBc1 cells (AID 1347095)
Summary of the method: as §1

[6] = qHTS of pediatric cancer cell lines to identify multiple opportunities for drug repurposing: Primary screen for U-2 OS cells (AID 1347096); further: nearly all actives have a fitted effect of over 50% in size
Summary of the method: (§2)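 Viability after 48 h compound treatment at 37C, 500-1,000 cells/well, read as ATP luminescence with CellTiter-Glo. Primary screens used 11-point (MIPE, 0.78 nM-46 µM) or 8-point (NPC, 0.59 nM-46 µM) final concentrations; follow-up screens used 11-point dilutions.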

[7] = qHTS of pediatric cancer cell lines to identify multiple opportunities for drug repurposing: Primary screen for Saos-2 cells (AID 1347097); further: nearly all actives have a fitted effect of over 40% in size
Summary of the method: as §1

[8] = qHTS of pediatric cancer cell lines to identify multiple opportunities for drug repurposing: Primary screen for SK-N-SH cells (AID 1347098); further: nearly all actives have a fitted effect of over 65% in size
Summary of the method: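 Cells (500-1,000/well) rested 5 h, then received compounds for 48 h; metabolically active cells were measured by CellTiter-Glo luminescence. Final concentrations spanned up to 46 µM (MIPE, 11-point) or 0.59 nM-46 µM (NPC, 8-point) in primary screens, 11-point in follow-ups.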

[9] = qHTS of pediatric cancer cell lines to identify multiple opportunities for drug repurposing: Primary screen for NB1643 cells (AID 1347099); further: nearly all actives have a fitted effect of over 50% in size
Summary of the method: as §1

[10] = qHTS of pediatric cancer cell lines to identify multiple opportunities for drug repurposing: Primary screen for LAN-5 cells (AID 1347100)
Summary of the method: as §2
Potency means the concentration at half of the fitted maximal effect.

With OCCN1C[C@H](O)[C@@H](O)[C@H](O)[C@@H]1CO the Potency [1] was “inactive”, the Potency [2] was 9350 nM (active) and the Potency [3] was “inactive”. For the same compound, the Potency [4] was 19300 nM (active), the Potency [5] was “inactive” and the Potency [6] was “inactive”. The Potency [7] was “inactive” and the Potency [8] was “inactive”.

For NC(=O)Nc1sc(-c2ccc(F)cc2)cc1C(N)=O, the Potency [1] was 372 nM (active), the Potency [2] was 590 nM (active) and the Potency [3] was 59 nM (active). The Potency [4] was 685 nM (active), the Potency [5] was 469 nM (active) and the Potency [6] was 4690 nM (active). For the same compound, the Potency [7] was 2350 nM (active), the Potency [8] was 5410 nM (active) and the Potency [9] was 4690 nM (active). The Potency [10] was 1180 nM (active).

With CN(C)c1ccc(C(=O)NCCCCCCC(=O)NO)cc1 the Potency [1] was 743 nM (active), the Potency [2] was 1180 nM (active) and the Potency [3] was 332 nM (active). The Potency [4] was 153 nM (active), the Potency [5] was 469 nM (active) and the Potency [6] was 1180 nM (active). For the same compound, the Potency [7] was 118 nM (active), the Potency [8] was 2410 nM (active) and the Potency [9] was 296 nM (active). The Potency [10] was 132 nM (active).

For CC(C)N1[N]C(=C2C=c3cc(O)ccc3=N2)c2c(N)ncnc21, the Potency [1] was 93.5 nM (active), the Potency [2] was 1480 nM (active) and the Potency [3] was 148 nM (active). The Potency [4] was 344 nM (active), the Potency [5] was 590 nM (active) and the Potency [6] was 14800 nM (active). For the same compound, the Potency [7] was 5260 nM (active), the Potency [8] was 19200 nM (active) and the Potency [9] was 18700 nM (active).

In the case of CC(C)(O)[C@H]1CC[C@@](C)([C@H]2[C@@H](O)C[C@@]3(C)[C@@H]4C[C@H](O[C@@H]5O[C@H](CO)[C@@H](O)[C@H](O)[C@@H]5O)[C@H]5C(C)(C)[C@@H](O[C@@H]6OC[C@@H](O)[C@H](O)[C@@H]6O)CC[C@@]56C[C@@]46CC[C@]23C)O1, the Potency [1] is reported as “inactive”, the Potency [2] is reported as “inactive” and the Potency [3] is reported as “inactive”. The Potency [4] was “inactive”, the Potency [5] was “inactive” and the Potency [6] was “inactive”. The Potency [7] was “inactive”, the Potency [8] was “inactive” and the Potency [9] was “inactive”. For the same compound, the Potency [10] was “inactive”.

In the case of O=C(O)C(=O)Nc1cccc(C2=NN=N[N]2)c1, the Potency [1] is reported as “inactive”, the Potency [2] is reported as “inactive” and the Potency [3] is reported as “inactive”. The Potency [4] was “inactive”, the Potency [5] was “inactive” and the Potency [6] was “inactive”. For the same compound, the Potency [7] was “inactive”, the Potency [8] was “inactive” and the Potency [9] was “inactive”.

In the case of CC(=O)N[C@H]1[C@@H]([C@H](O)[C@H](O)CO)OC(C(=O)O)=C[C@@H]1N=C(N)N, the Potency [1] is reported as “inactive”, the Potency [2] is reported as “inactive” and the Potency [3] is reported as “inactive”. For the same compound, the Potency [4] was “inactive”, the Potency [5] was “inactive” and the Potency [6] was “inactive”. For the same compound, the Potency [7] was “inactive”, the Potency [8] was “inactive” and the Potency [9] was “inactive”. The Potency [10] was “inactive”.

With O=C1NCCc2[nH]c(-c3ccncc3)cc21 the Potency [1] was 2350 nM (active), the Potency [2] was 1180 nM (active) and the Potency [3] was 4180 nM (active). For the same compound, the Potency [4] was 3060 nM (active) and the Potency [5] was 2090 nM (active).

For N[C@H]1CN(c2c(F)cc3c(=O)c(C(=O)O)cn(C4C[C@@H]4F)c3c2Cl)CC12CC2 (some centres not stated), the Potency [1] was “inactive”, the Potency [2] was “inactive” and the Potency [3] was “inactive”. The Potency [4] was “inactive”, the Potency [5] was “inactive” and the Potency [6] was “inactive”. For the same compound, the Potency [7] was “inactive”, the Potency [8] was “inactive” and the Potency [9] was “inactive”. The Potency [10] was 21100 nM (active).

In the case of Nc1ccn(C[C@@H](CO)OCP(=O)(O)O)c(=O)n1, the Potency [1] is reported as “inactive”, the Potency [2] is reported as “inactive” and the Potency [3] is reported as “inactive”. The Potency [4] was “inactive”, the Potency [5] was “inactive” and the Potency [6] was “inactive”. For the same compound, the Potency [7] was “inactive”, the Potency [8] was “inactive” and the Potency [9] was “inactive”. For the same compound, the Potency [10] was “inactive”.

For C[C@@]12C[C@@]3(O)O[C@@H](O1)[C@]1(COC(=O)c4ccccc4)[C@@H]3C[C@@]12O[C@@H]1O[C@H](CO)[C@@H](O)[C@H](O)[C@@H]1O, the Potency [1] was “inactive”, the Potency [2] was “inactive” and the Potency [3] was “inactive”. For the same compound, the Potency [4] was “inactive”, the Potency [5] was “inactive” and the Potency [6] was “inactive”. The Potency [7] was “inactive”, the Potency [8] was “inactive” and the Potency [9] was “inactive”. For the same compound, the Potency [10] was “inactive”.

With NC(=O)Nc1cc(-c2ccc(CN3CCOCC3)cc2)sc1C(N)=O the Potency [1] was 59 nM (active), the Potency [2] was 5900 nM (active) and the Potency [3] was 105 nM (active). The Potency [4] was 21700 nM (active), the Potency [5] was 235 nM (active) and the Potency [6] was 18700 nM (active). The Potency [7] was 2350 nM (active), the Potency [8] was 1360 nM (active) and the Potency [9] was 29.6 nM (active). The Potency [10] was 33.2 nM (active).

For CC(=O)NC(CS)C(=O)O (configuration not stated), the Potency [1] was “inactive”, the Potency [2] was “inactive” and the Potency [3] was “inactive”. The Potency [4] was “inactive”, the Potency [5] was “inactive” and the Potency [6] was “inactive”. The Potency [7] was “inactive”, the Potency [8] was “inactive” and the Potency [9] was “inactive”. For the same compound, the Potency [10] was “inactive”.

In the case of COC[C@H](NC(=O)c1cnc(C)s1)C(=O)N[C@@H](COC)C(=O)N[C@@H](Cc1ccccc1)C(=O)[C@@]1(C)CO1, the Potency [1] is reported as 66.2 nM (active), the Potency [2] is reported as 93.5 nM (active) and the Potency [3] is reported as 29.6 nM (active). The Potency [4] was 273 nM (active), the Potency [5] was 83.3 nM (active) and the Potency [6] was 372 nM (active). The Potency [7] was 662 nM (active), the Potency [8] was 541 nM (active) and the Potency [9] was 132 nM (active). For the same compound, the Potency [10] was 132 nM (active).

In the case of CN[C@H](CC(C)C)C(=O)N[C@H]1C(=O)N[C@@H](CC(N)=O)C(=O)N[C@@H]2C(=O)N[C@H]3C(=O)N[C@H](C(=O)N[C@H](C(=O)O)c4cc(O)cc(O)c4-c4cc3ccc4O)[C@H](O)c3ccc(c(Cl)c3)Oc3cc2cc(c3O[C@@H]2O[C@H](CO)[C@@H](O)[C@H](O)[C@@H]2O[C@H]2C[C@](C)(N)[C@H](O)[C@H](C)O2)Oc2ccc(cc2Cl)[C@H]1O, the Potency [1] is reported as “inactive”, the Potency [2] is reported as “inactive” and the Potency [3] is reported as “inactive”. For the same compound, the Potency [4] was “inactive”, the Potency [5] was “inactive” and the Potency [6] was “inactive”. The Potency [7] was “inactive”, the Potency [8] was “inactive” and the Potency [9] was “inactive”. The Potency [10] was “inactive”.

With COC(=O)[C@H](CCCN=C(N)N)NS(=O)(=O)c1ccc(C)cc1 the Potency [1] was “inactive”, the Potency [2] was “inactive” and the Potency [3] was “inactive”. For the same compound, the Potency [4] was “inactive”, the Potency [5] was “inactive” and the Potency [6] was “inactive”.
